Results reported in PubChem BioAssay AID652016 (National Center for Advancing Translational Sciences (NCATS), 2013).
Inconclusive results are not listed. Entries that show only a call come without a potency. Active and inactive are the calls of the source. Calls follow the shape of the dose curve; as a rule, active = well fitted inhibition curve with a large enough effect; inconclusive = small, poorly fitted or top-dose-only effect; inactive = flat fitted curve, though single readings scatter.

The compounds below were run against Luciferin 4-monooxygenase (Photinus pyralis) (UniProt P08659) (assay: qHTS Assay for Inhibitors of Firefly Luciferase from the GSK Published Protein Kinase Inhibitor Set). Details: purified firefly luciferase, luminescence inhibition; series mostly up to 57.5 µM.
From the text: FLuc (firefly luciferase) is the prototypical bioluminescent reporter gene from Photinus pyralis.[1] The enzyme catalyzes the oxidation luciferin via luciferin-AMP to produce light. FLuc is used in cell-based reporter gene-based assays for screening small molecule chemical libraries. However, small molecule luciferase inhibitors present in most large chemical libraries are often enriched in the output of high throughput screens using this reporter sometimes complicating interpretation and candidate selection.
RLuc is a bioluminescent reporter gene luciferase from Renilla reniformis, also known as the sea pansy. RLuc uses the luciferin substrate coelenterazine. RLuc is often used in combination with the nonhomologous luciferase FLuc (firefly luciferease) as a trasfection or pathway normalization control. Recently, non-homologous reporters have been described for high throughput screening 'coincidence' reporter gene strategies.
1. Fan F, Wood KV (2007) Bioluminescent assays for high-throughput screening. Assay Drug Dev Technol 5: 127-136.
2. Thorne N, Inglese J, Auld DS (2010) Illuminating insights into firefly luciferase and other bioluminescent reporters used in chemical biology. Chem Biol 17: 646-657.
3. […] Chem Biol 19: 1060-1072.
4. Michelini E, Cevenini L, Mezzanotte L, Coppa A, Roda A (2010) Cell-based assays: fuelling drug discovery. Anal Bioanal Chem 398: 227-238.
5. Cheng KC, Inglese J (2012) A coincidence reporter-gene system for high-throughput screening. Nat Methods 9: 937.
Biochemical firefly luciferase enzyme assay
NCGC Assay Protocol Summary:
Reagents: 50mM Tris acetate, pH 7.5; 10mM Mg acetate; 10uM D-luciferin (Sigma #L9504); 10uM ATP; 0.01% Tween-20; 0.05% BSA; 10nM P. pyralis luciferase (Sigma #L9506)
Control compounds used were two known firefly luciferase inhibitors (compounds (2) and (5) in Auld et al., 2010), and DMSO.
Three microliters containing firefly luciferase substrates in buffer (final concentrations: 50mM Tris acetate, pH 7.5, 10mM Mg acetate, 0.01% Tween-20, 0.05% BSA, 10uM D-luciferin, and 10uM ATP) are dispensed into each well of a Greiner white, solid-bottom 1536-well format plate using a flying reagent dispenser (FRD). These assay plates were then treated with 23nL of compound or DMSO using a Kalypsys pin tool, which allows for delivery of a 7-point interplate titration of each compound to the assay plates (quantitative HTS), with final compound concentrations ranging from approximately 60uM to 300pM. One microliter of firefly luciferase in 50mM Tris-acetate buffer was then delivered by FRD to each well for a final enzyme concentration of 10nM. Luciferase activity was then measured using an Envision plate reader (PerkinElmer), with an average incubation time of 5 min.
Potency is read from the fitted curve at half-maximal effect.

Luciferin 4-monooxygenase (Photinus pyralis), sequence (P08659 whole entry, looked up): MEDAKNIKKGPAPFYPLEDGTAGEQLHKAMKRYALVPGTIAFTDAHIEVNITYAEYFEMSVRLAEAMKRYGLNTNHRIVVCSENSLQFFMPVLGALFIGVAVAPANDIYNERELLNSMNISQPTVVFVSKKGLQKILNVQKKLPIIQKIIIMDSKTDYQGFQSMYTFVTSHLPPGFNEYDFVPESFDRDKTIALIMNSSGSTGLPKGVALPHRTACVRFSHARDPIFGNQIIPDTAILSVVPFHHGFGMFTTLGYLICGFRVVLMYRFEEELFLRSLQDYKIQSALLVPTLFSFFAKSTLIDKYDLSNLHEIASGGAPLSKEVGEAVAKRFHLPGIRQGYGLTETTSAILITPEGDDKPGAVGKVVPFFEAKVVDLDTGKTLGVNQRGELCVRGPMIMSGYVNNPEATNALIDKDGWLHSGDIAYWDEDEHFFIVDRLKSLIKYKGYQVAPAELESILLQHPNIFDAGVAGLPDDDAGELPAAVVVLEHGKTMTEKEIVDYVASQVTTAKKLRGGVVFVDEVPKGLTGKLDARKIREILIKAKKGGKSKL

Structure (SMILES)	Potency
O=C1NC(=O)C(c2cccc([N+](=O)[O-])c2)=C1Nc1cc(Cl)c(O)c(Cl)c1	inactive
CN(c1ccc(NC(=O)Nc2c(Cl)cccc2Cl)cc1)c1ccnc(Nc2cccc(CS(C)(=O)=O)c2)n1	580 nM (active)
NC(=O)c1cc(-c2ccc(F)cc2)cc(-c2ccncc2)c1N	inactive
COc1cc2c(cc1Nc1nc(Nc3ccsc3C(N)=O)c3cc[nH]c3n1)N(C(=O)CN(C)C)CCC2(C)C	inactive
CC(C)c1ccc2c(N=Nc3ccc(S(N)(=O)=O)cc3)c(O)[nH]c2c1	inactive
Cc1cccc(-c2[nH]ncc2-c2ccc3ncccc3n2)n1	inactive
Cc1cccc(Nc2ncc(-c3ccccc3)o2)c1	580 nM (active)
NC(=O)c1sc(-n2cnc3ccccc32)cc1OCc1ccccc1Br	inactive
Cc1cccc2c(N=Nc3ccc(S(N)(=O)=O)cc3)c(O)[nH]c12	inactive
COc1ccc(-c2oc3ncnc(N)c3c2-c2ccc(NC(=O)Nc3cc(C(F)(F)F)ccc3F)cc2)cc1	inactive
COc1cc2ncn(-c3cc(OCc4ccccc4S(C)(=O)=O)c(C#N)s3)c2cc1OC	inactive
CC(=Nc1ccc(S(N)(=O)=O)cc1)c1c(O)[nH]c2ccccc12	3660 nM (active)
NS(=O)(=O)c1ccc(N=Nc2c(O)[nH]c3cccc(CCc4ccncc4)c23)cc1	inactive
NS(=O)(=O)c1ccc(N=Cc2c(O)[nH]c3ccc4ncsc4c23)cc1	inactive
N#Cc1c(NC(=O)c2ccccc2F)sc2c1CCCC2	819 nM (active)
CN1CCN(Cc2ccc(-c3cc4ncnc(Nc5ccc(OCc6cccc(F)c6)c(Cl)c5)c4s3)o2)CC1	inactive
Oc1cccc(-c2nc(-c3ccccc3)[nH]c2-c2ccncc2)c1	inactive
Nc1nc(-c2ccc(F)cc2)c(-c2ccc3ncccc3n2)s1	inactive
CS(=O)(=O)CCNCc1nc(-c2ccc3ncnc(Nc4ccc(OCc5cccc(C(F)(F)F)c5)cc4)c3c2)cs1	inactive
Clc1ccc(-c2nn3ncccc3c2-c2ccnc(Nc3ccccc3)n2)cc1	inactive

Structure (SMILES)	Potency
COc1cc(Nc2ncc(-c3ccccc3)o2)cc(OC)c1OC	inactive
Fc1ccc(-c2nc3n(c2-c2ccncc2)CCS3)cc1	inactive
CCn1c(-c2nonc2N)nc2c(N3CCCC3)nccc21	inactive
COc1ccc2ncn(-c3cc(OC(C)c4ccccc4Cl)c(C(N)=O)s3)c2c1 (stereo not given)	inactive
CC(C)c1ccc(-c2cc(-c3cn[nH]c3-c3ccccn3)ccn2)cc1	inactive
O=C(OC1CNC(C#Cc2cc3ncnc(Nc4ccc5c(ccn5Cc5cc(F)ccc5F)c4)c3s2)C1)N1CCOCC1 (stereo not given)	inactive
FC(F)(F)CNc1nccc(-c2cnn3ncccc23)n1	inactive
N#Cc1ccc(Oc2nccc(-c3c(-c4ccc(F)cc4)ncn3C3CCNCC3)n2)cc1	inactive
CCn1c(-c2nonc2N)nc2cnc(Oc3cccc(NC(=O)c4ccc(OCCN5CCOCC5)cc4)c3)cc21	inactive
COc1cc(C=NNc2ncnc3c2cnn3-c2ccccc2)ccc1O	inactive
Fc1ccc(-c2ncn(CCCN3CCOCC3)c2-c2ccncc2)cc1	inactive
O=C1NC(=O)C(c2cccc(Cl)c2)=C1Nc1ccc(O)c(Cl)c1	inactive
CC(Oc1cc(-n2cnc3ccc(OCC4CCN(C)CC4)cc32)sc1C(N)=O)c1ccccc1C(F)(F)F (stereo not given)	inactive
Nc1nc(-c2cccc(Cl)c2)c(-c2ccc3ncccc3n2)s1	inactive
Fc1cccc(COc2ccc(Nc3ncnc4sc(-c5ccco5)cc34)cc2Cl)c1	inactive
c1cc(-c2cnn3nc(N4CCOCC4)ccc23)nc(NC2CC2)n1	4610 nM (active)
Nc1ncnc2occ(-c3ccc(NC(=O)Nc4cc(C(F)(F)F)ccc4F)cc3)c12	inactive
Cn1c(-c2nonc2N)nc2cnccc21	inactive
COc1cccc(-n2nc(C)c3c(NN=C(C)c4ccncc4)ncnc32)c1	inactive
CCc1ccc(Oc2nccc(-c3c(-c4ccc(F)cc4)ncn3C3CCNCC3)n2)cc1	inactive
